Assay outcomes: PubChem BioAssay, Broad Institute
Tgondii IFNg – T. gondii growth inhibition with IFN-gamma, primary screen, cell-based; Toxoplasma gondii growth in IFN-gamma-treated host cells; active compounds read low; activity change, negative = inhibition, % (test concentration not listed); 69,000 tested, 3.8% active; AID 1259416, 2018; in the data active means activity change below about -70%, passing the limit was not always enough;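 further: host cells are HeLa cells infected with Toxoplasma gondii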
Numbers stand for hits; n = inactive; ! = a repeat was not active. The entries come from a sample that favours hits as a whole.

SMILES	Tgondii IFNg
CN(CCNC1CCSC1)S(C)(=O)=O (stereo not given)	n
CCOC(=O)CC1CCCCN1Cc1nnc(C)s1 (stereo not given)	n
CCN(CC)C(CNC(=O)c1c(C)cc(C)n(C)c1=O)c1ccccc1Cl (stereo not given)	n
Nc1[nH]nc2nnc(-c3c(-c4ccccc4)nn4ccccc34)cc12	n
CCSc1nc(CC(=O)N2CCC[C@H]2CO)cs1	n
Cc1cccn2c(CNC(C)Cn3cncn3)cnc12 (stereo not given)	n
c1cc(CN2CCCn3cncc3C2)n(-c2nccs2)c1	n
C=CCN(Cc1ccc(F)cc1)Cc1ccc(C(C)=O)cc1	n
Cc1nc(-c2ccc(Cl)cc2)sc1CCNC(=O)C(=O)Nc1ccc2c(c1)OCO2	-89.8
Cc1ccc(C(C)NC(=O)c2cn3c(n2)CCCC3)c(C)c1 (stereo not given)	n
COc1ccc(S(=O)(=O)N2CCC3(CC2)Nc2ccc(Cl)cc2-n2cccc23)cc1	n
CC1(C)NC(=O)N(CC(O)CN2C(=O)c3ccccc3C2=O)C1=O (stereo not given)	n
CCc1c(C)nn(CCNc2nc(CCN)nc3ccccc23)c1C	n
C[C@H](CO)N1C[C@H](C)[C@H](CN(C)S(=O)(=O)c2cccc(F)c2)Oc2ncc(C#CC3(O)CCCC3)cc2C1=O	n
CCn1c(C2CCN(S(=O)(=O)N3CCN(C)CC3)CC2)nn(C)c1=O	n
COc1ccc(N2CCN(C(=O)c3nc(-c4cccc(F)c4)n4c3CCCCC4)CC2)cc1	n
COc1cc(-c2cc(Cl)ccc2NC(C)=O)cc(OC)c1OC	n
CCCCOc1ccc(-c2nnc(-c3cccs3)n2-c2ccccc2)cc1	-80.2
Cn1c(CNC(=O)C2CCC2)nc2c1CN(S(=O)(=O)c1cccs1)CC2	n
CCCN1Cc2nccn2CC(CN(C)Cc2ccco2)C1 (stereo not given)	n
COC(=O)[C@H](Cc1ccccc1)NC(=O)[C@@H](N)CC(=O)O	n
COc1cccc(CN(C)Cc2cc3ccc(F)cc3[nH]c2=O)c1	n
COCCC1COC2(CCN(C(=O)c3ccc[nH]3)CC2)C1 (stereo not given)	n
O=c1ccc2cc(S(=O)(=O)N(Cc3ccco3)C3CCCC3)ccc2[nH]1	n
O=C(Nc1cccnc1)c1ccnn1-c1ccc2ccc(-c3cccnc3)cn12	n
SMILES	Tgondii IFNg
CC(C)OCc1ncn2c1CN(Cc1nccs1)CCC2	n
CCOC(=O)COc1ccc(Cl)cc1C(=O)OC	n
Cc1noc(C)c1C(=O)OCc1ccc(-c2ccc(F)cc2F)o1	n
CCCc1cc(-c2cc(NC3CCNCC3)nc3[nH]ccc23)nc(C)n1	-80.4
COc1ccc(C2CCCN2S(=O)(=O)c2cnc(NC(C)=O)s2)cc1OC (stereo not given)	n
Cc1ccc(CNC(=O)c2ccc(-c3nc(CN4CCc5ccccc54)c(C)o3)cc2)o1	n
C[C@@H]1CN([C@@H](C)CO)S(=O)(=O)c2ccc(-c3cccc(C#N)c3)cc2O[C@H]1CN(C)C(=O)c1ccccc1	-99
Cc1cc(-c2ccc(C(C)N3CCCCC3)cc2)cnc1-n1cnnc1 (stereo not given)	n
Cc1ncc(-c2ccnc(Nc3ccc(S(C)(=O)=O)cc3)n2)n1C(C)C	-77
CC1=C(C(=O)NC2CCC(C)CC2)C2(CCN(S(=O)(=O)c3cccs3)CC2)OC1=O (stereo not given)	n
Fc1cccc(Nc2ccc3c(C4CCCN4Cc4cccnc4)nnn3c2)c1 (stereo not given)	n
Cc1oc(-c2ccc(NC(=O)c3c(F)cccc3Cl)cc2)nc1Cn1cccn1	n
Cc1cc(NCCNC(=O)c2cccc(N3CCOCC3)c2C)c2ccccc2n1	n
O=C(CN1C(=O)CCc2cc(Br)ccc21)NC1CCCc2ccccc21 (stereo not given)	-94
CC(=O)Nc1ccc2c(c1)CCC(=O)N2CC(C)C	n
CCN1c2cc(C)ccc2-n2cccc2C12CCN(S(=O)(=O)c1ccc(Cl)s1)CC2	n
O=C(CCc1ccccc1)NCCc1csc(-c2ccc(F)cc2)n1	n
Cc1ccn(CC(C)C(=O)N2CCS(=O)(=O)CC2)n1 (stereo not given)	n
O=c1[nH]c(-c2ccccc2)nnc1/C=C/c1ccccc1	-85
CCn1c(C2CCCN(Cc3ccc(-c4ccn[nH]4)s3)C2)nn(C)c1=O (stereo not given)	n
CCN1C[C@@H]2C3(CCN(S(=O)(=O)C4CC4)CC3)CC[C@]2(C(=O)N2CCCC2)C1	n
CCn1c(CC2CCN(C(=O)c3cc4sccc4[nH]3)CC2)nn(C)c1=O	n
CC(=O)N1CC(=O)N(c2ccccc2)CC12CCN(C(=O)C1CCOCC1)C2 (stereo not given)	n
CC1Cc2ccccc2N1S(=O)(=O)c1csc(C(=O)Nc2ccccc2)c1 (stereo not given)	-103
CCn1nc(C)c(CN2CCCCC2c2ccccn2)c1C (stereo not given)	n
SMILES	Tgondii IFNg
COc1ccc(-c2c(C)nn3c(C4CCN(Cc5ccccc5)C4)ccnc23)cc1OC (stereo not given)	n
COCCN1CCOCC12CCN(Cc1ccn[nH]1)CC2	n
Cc1cccc(-c2nc(C)c(CCNC(=O)C(=O)Nc3c(C)cc(C)cc3C)s2)c1	-78.7
C/C=C/c1ccc2c(c1)O[C@H](CN(C)C(=O)Nc1ccc(OC)cc1)[C@H](C)CN([C@@H](C)CO)S2(=O)=O	n
c1ccc(CNc2nc(N3CCOCC3)nc(N3CCOCC3)n2)cc1	-83
Cc1nnsc1CN(C)C(=O)C(=O)c1ccco1	n
Cn1c(CNC(=O)c2ccc(Cl)cc2Cl)cc2ccccc21	n
CC1CCN(c2ncnc3c2cnn3CC(=O)Nc2ccc(F)c(Cl)c2)CC1	-85.7
Cn1ccc(C(=O)NC2CCC23CCN(Cc2ccco2)CC3)c1 (stereo not given)	n
COc1ccc(-c2nc(N3CCC(N4CCCCC4)CC3)c3ccccc3n2)cc1	n
CC[C@@H](C(=O)O)C1CC[C@H](C)C([C@@H](C)[C@H](O)[C@H](C)C(=O)[C@H](CC)C2O[C@]3(C=C[C@@H](O)[C@]4(CC[C@@](C)(C5CC[C@](O)(CC)[C@H](C)O5)O4)O3)[C@H](C)C[C@@H]2C)O1 (stereo not given in full)	-79!
Fc1ccc(C(F)(F)F)cc1CN1CCCC1c1ccccn1 (stereo not given)	n
O=C(CCc1cc(=O)[nH]o1)NCc1cccnc1N1CCc2ccccc2C1	n
Cc1cc(Nc2cc(N3CCN(C)CC3)nc(/C=C/c3ccccc3)n2)n[nH]1	-74
O=C(O)CC1CC2(CCN(C(=O)Cc3cccnc3)CC2)Oc2ccccc21 (stereo not given)	n
COc1cccc(S(=O)(=O)N2C[C@@H]3N[C@H](C2)C3c2ccc(-c3ccccc3F)cc2)c1 (stereo not given in full)	n
CCn1c(=O)c(C(=O)Nc2ccc(C)c(C)c2)c(O)c2ccccc21	n
Nc1cc(N)nc(SCCC(=O)O)n1	n
O=C(CN1C(=O)CCc2cc(S(=O)(=O)N3CCCC3)ccc21)Nc1ccc2c(c1)OCCO2	n
c1ccc(-c2csc3ncnc(NCc4ccccn4)c23)cc1	-74
COc1cccc(C(=O)NCCc2sc(-c3ccc(F)cc3)nc2C)c1OC	n
COC(=O)[C@@H]1C[C@@H](N(C)C)CN1Cc1cccc(Cn2cccn2)c1	n
Cc1cc(C)n(CC(C)NC(=O)c2cccc(NCc3cccnc3)c2C)n1 (stereo not given)	n
CCCCNc1nc(-c2nnc(-c3ccccc3)o2)nc2ccccc12	-89
OCCN1CCN(CCCN2c3ccccc3C=Cc3ccccc32)CC1	n
Cn1cc(-c2cnc(-c3ccccc3)nc2)cc1C(=O)NCCC#N	n
CN(C)S(=O)(=O)c1cc(S(=O)(=O)N(C)C)c(Cl)s1	n
CSc1ccc(C2c3[nH]c4ccccc4c3CCN2C(=O)c2ccccc2Cl)cc1 (stereo not given)	n
Cc1oc(-c2ccccc2)nc1Cn1nnc(C(=O)Nc2cccc(Cl)c2)c1C	n
COc1ncc(C(=O)NC(Cc2ccccc2)c2ccc3c(c2)OCCO3)cn1 (stereo not given)	n
